# Tests used:
# Assay in all cases: PBM binding z-score (relative to random genomic background probes); higher = stronger binding; sequences stand for … in GC…GCGATTGACAGCGTAGAATGAAGG
# [1] = test system: PPARg:RXRa DBDmut IVT, anti-RXR (DBD mutation: RXRa K156A/R161A, NR concentration 270 nM, RXRa partner concentration 90 nM)
# Procedure, shortened: (§1)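 For binding z-scores, the reference was random background probes on custom Agilent 4×180K protein-binding microarrays. These arrays were incubated 1 h with ligand-free nuclear receptor dimers in PBS pH 7.4, 2% milk, 0.02% Triton X-100, 1 mM DTT, 0.2 mg/mL BSA and 0.4 mg/ml salmon testes DNA. Fluorescence was scanned after antibody detection of each partner (one per run) and regression-normalized.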
# [2] = test system: PPARg:RXRa IVT, anti-PPARg (NR concentration 270 nM, RXRa partner concentration 90 nM)
# Procedure, shortened: as §1
# [3] = test system: PPARg DBDmut:RXRa IVT, anti-PPARg (DBD mutation: PPARg1 K132A/R137A, NR concentration 270 nM, RXRa partner concentration 90 nM)
# Procedure, shortened: as §1
# [4] = test system: PPARg DBDmut IVT, anti-PPARg (DBD mutation: PPARg1 K132A/R137A, NR concentration 270 nM)
# Procedure, shortened: as §1
# [5] = test system: PPARg homodimer (NR concentration 180 nM)
# Procedure, shortened: as §1
# [6] = test system: PXR:RXRa (NR concentration 270 nM, RXRa partner concentration 90 nM)
# Procedure, shortened: as §1
# [7] = test system: PXR homodimer (NR concentration 270 nM)
# Procedure, shortened: as §1
# [8] = test system: RARa:RXR (NR concentration 270 nM, RXRa partner concentration 90 nM)
# Procedure, shortened: as §1
# [9] = test system: RARa homodimer (NR concentration 270 nM)
# Procedure, shortened: as §1
# [10] = test system: RARb:RXRa (NR concentration 270 nM, RXRa partner concentration 90 nM)
# Procedure, shortened: as §1
Sequence,PBM binding z-score [1],PBM binding z-score [2],PBM binding z-score [3],PBM binding z-score [4],PBM binding z-score [5],PBM binding z-score [6],PBM binding z-score [7],PBM binding z-score [8],PBM binding z-score [9],PBM binding z-score [10]
TCTTGTAGATCAAGCAGGTCAAGAAAGCCTGAGT,1.73,1.75,0.414,-0.0194,0.82,1.7,0.497,1.91,0.192,1.79
CCCACTGGGCCATCAGGTCATTGATATCAACGTT,3.84,5.07,0.243,0.0844,2.19,1.57,0.893,1.95,0.424,2.04
CCAGGCAGGTGAGAAGGTAACTCAGCCTCGATTA,0.637,0.291,-1.38,-1.33,-0.318,-0.256,-0.513,-0.0086,-0.442,0.36
TGATATAGGTAAAAGGTGAAAGTCGGTGTGGTAA,5.38,5.55,1.59,1.77,1.8,1.68,0.555,2.78,1.18,2.05
TCAGACAGGTGAAGGTAATTCAGGTACGCAGTCG,2.77,1.13,0.166,0.166,1.05,0.684,0.0937,1.21,0.385,1.08
TCATATAGGTAAATGCTAGGTGAAAGTACGATCT,3.93,3.03,1.24,1.57,0.891,0.968,0.678,1.38,1.13,0.64
CCTTACGGGTCACGATGTTATAGCACGACGAGCG,3.85,4.86,0.952,0.0806,2.01,3.41,0.295,4.22,0.866,4.39
TCTATTATTTGAAGGGCAACCGACGAGTCCGTTT,2.78,0.734,0.771,1.44,2.12,1.23,1.48,0.961,3.23,1.56
GCGACTGGGGCATCAGCAGGTTACAATAACTTAA,3.24,3.27,-0.414,-0.53,0.365,0.0826,-0.126,0.651,-0.54,0.753
CGAACTAGGTCAAGGACATTGAATCTCCGCACGC,8.24,7.84,1.49,0.731,1.29,1.56,0.252,2.12,0.87,3.98
ATCTCTAGGTAAGACGCAGTTCAGTGAAGAACGC,1.69,0.781,-0.276,0.85,0.0862,0.526,0.389,-0.309,0.278,0.0267
ATATGTAGGTTAGCTGGGGTCAGTCAGACTAGGC,6.39,6.31,2.61,1.83,1.96,5.06,1.14,3.81,0.813,2.88
CGTCCAAGGTCAAGGTCAGTAAAAGAGACTCGAA,3.53,4.49,0.553,0.71,4.59,4.72,1.84,5,3.01,5.53
CATACAGGGTCAGCTAGGCCAGAGGAGGGACGGC,0.736,2.07,1.18,1.1,1.66,2.15,-0.08,3.04,0.169,4.16
ATATGAAGGTTAGCTGGGGTCATTCAGACTAGGC,1.16,2.19,0.859,1.21,2.53,6.56,5,5.87,1.42,3.55
GCATATAGGTAATAAAAGGTGAAAGTCCGATTGT,3.99,3.33,0.83,0.676,1.38,0.771,0.163,2.04,0.974,1.12
GGAACGCGGGCAAGTTGATAGCAGAGTTTGATGG,-0.223,-0.448,-0.461,-1.56,-0.831,-0.588,-0.209,-0.839,-1.25,0.294
GCTAGTTGGGCAGTAAAAGGTCACACACCGGTCG,0.484,2.09,-0.128,-0.41,4.82,5.1,1.13,6.26,2.32,4.16
CTCGAAAGGTCGTGCTCAGCTGAGTATACCAAAC,0.87,1.49,0.246,0.618,1.59,2.99,-0.206,3.49,0.13,3.72
ATTAGTTGGTCAGCTGAGGTCACACACAATTCGG,2.22,3.28,0.989,1.49,3.67,5.59,2.59,4.84,2.74,3.72
CCGACTGGGGCGAAGGTTACCATACTCAGTACGA,1.13,2.83,-0.805,-0.462,0.137,0.261,-0.624,0.961,-0.33,0.726
TCTGCTAGGTCAGATGGTCAGCTAACGAGCTGCC,2.66,2.86,0.906,-0.32,0.276,0.315,-0.95,1.22,-1.27,3.32
CGAACGAGGGCATGAGTTGATATCAAATGCCGAT,3.23,2.11,0.21,-0.287,0.26,0.636,-0.013,0.352,-0.464,2.01
